# Reference: the supplement of paper PMC8728848
# This excerpt belongs to a sample that is enriched for the strongest signals.
# Experiments:
# Test in all cases: glycan array binding signal (z-score within array); higher = stronger binding
# Conditions in all cases: glycan notation: IUPAC condensed, linker removed
# [1] = target: Fuc(a1-2)Gal(b1-3)GalNAc(a1-3)[Fuc(a1-2)]Gal(b1-4)Glc
# Procedure, shortened: (§1)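 The Consortium for Functional Glycomics database supplied 3228 glycan arrays, of which those lacking an available protein sequence were dropped. The binding signal, a within-array Z-score, was averaged across arrays of the same protein sequence and across linkers. Negative scores can be read as non-binding.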
# [2] = target: Fuc(a1-2)Gal(b1-3)GalNAc(b1-4)[Neu5Ac(a2-3)]Gal(b1-4)Glc
# Procedure, shortened: as §1
# [3] = target: Fuc(a1-2)Gal(b1-3)GlcNAc(b1-3)Gal(b1-4)Glc
# Procedure, shortened: as §1
# [4] = target: Fuc(a1-2)Gal(b1-4)GlcNAc(b1-3)[Fuc(a1-2)Gal(b1-4)GlcNAc(b1-6)]GalNAc
# Procedure, shortened: as §1
# [5] = target: Fuc(a1-2)Gal(b1-4)GlcNAc(b1-6)GalNAc
# Procedure, shortened: as §1
# [6] = target: Fuc(a1-2)Gal(b1-4)[Fuc(a1-3)]GalNAc(b1-3)Gal(b1-4)[Fuc(a1-3)]GlcNAc
# Procedure, shortened: as §1
# Fuc(a1-2)GlcNAc = target: Fuc(a1-2)GlcNAc
# Procedure, shortened: as §1
# [7] = target: Fuc(a1-2)[Gal(a1-3)]Gal(b1-3)GlcNAc
# Procedure, shortened: as §1
# [8] = target: Fuc(a1-2)[Gal(a1-3)]Gal(b1-4)Glc
# Procedure, shortened: as §1
# Gal(a1-3)Gal(b1-4)GlcNAc = target: Gal(a1-3)Gal(b1-4)GlcNAc
# Procedure, shortened: as §1
# Gal(a1-6)Glc = target: Gal(a1-6)Glc
# Procedure, shortened: as §1
# [9] = target: Gal(b1-3)GalNAc(a1-3)[Fuc(a1-2)]Gal(b1-4)Glc
# Procedure, shortened: as §1
# [10] = target: Gal(b1-3)GalNAc(b1-3)Gal(b1-4)Glc
# Procedure, shortened: as §1
# [11] = target: Gal(b1-3)[Fuc(a1-4)]GlcNAc(b1-3)Gal(b1-3)[Fuc(a1-4)]GlcNAc
# Procedure, shortened: as §1
# [12] = target: Gal(b1-3)[Fuc(a1-4)]GlcNAc(b1-6)GalNAc
# Procedure, shortened: as §1
# [13] = target: Gal(b1-4)GlcNAc(b1-2)Man(a1-3)[GlcNAc(b1-4)][Gal(b1-4)GlcNAc(b1-2)Man(a1-6)]Man(b1-4)GlcNAc(b1-4)GlcNAc
# Procedure, shortened: as §1
# [14] = target: Gal(b1-4)GlcNAc(b1-2)Man(a1-6)Man(b1-4)GlcNAc(b1-4)GlcNAc
# Procedure, shortened: as §1
# [15] = target: Gal(b1-4)GlcNAc(b1-3)Gal(b1-4)GlcNAc(b1-3)Gal(b1-4)GlcNAc(b1-3)Gal(b1-4)GlcNAc(b1-3)Gal(b1-4)GlcNAc(b1-2)Man(a1-3)[Gal(b1-4)GlcNAc(b1-3)Gal(b1-4)GlcNAc(b1-3)Gal(b1-4)GlcNAc(b1-3)Gal(b1-4)GlcNAc(b1-3)Gal(b1-4)GlcNAc(b1-2)Man(a1-6)]Man(b1-4)GlcNAc(b1-4)[Fuc(a1-6)]GlcNAc
# Procedure, shortened: as §1
# [16] = target: Gal(b1-4)GlcNAc(b1-3)Gal(b1-4)GlcNAc(b1-3)[Gal(b1-4)GlcNAc(b1-3)Gal(b1-4)GlcNAc(b1-6)]GalNAc
# Procedure, shortened: as §1
# Gal3S(b1-4)Glc = target: Gal3S(b1-4)Glc
# Procedure, shortened: as §1
# [17] = target: Gal3S(b1-4)[Fuc(a1-3)]GlcNAc
# Procedure, shortened: as §1
# [18] = target: Gal3S(b1-4)[Fuc(a1-3)]GlcNAc6S
# Procedure, shortened: as §1
# Gal3S6S(b1-4)GlcNAc6S = target: Gal3S6S(b1-4)GlcNAc6S
# Procedure, shortened: as §1
# Gal6S(b1-4)GlcNAc6S = target: Gal6S(b1-4)GlcNAc6S
# Procedure, shortened: as §1
# GalNAc(b1-3)GalNAc = target: GalNAc(b1-3)GalNAc
# Procedure, shortened: as §1
# GalNAc(b1-4)Gal(b1-4)Glc = target: GalNAc(b1-4)Gal(b1-4)Glc
# Procedure, shortened: as §1
# GalNAc(b1-4)GlcNAc = target: GalNAc(b1-4)GlcNAc
# Procedure, shortened: as §1
# [19] = target: GalNAc(b1-4)GlcNAc(b1-3)GalNAc(b1-4)GlcNAc
# Procedure, shortened: as §1
# [20] = target: GlcA3S(b1-3)Gal(b1-4)GlcNAc(b1-3)Gal(b1-4)Glc
# Procedure, shortened: as §1
# [21] = target: GlcNAc(a1-4)Gal(b1-4)GlcNAc
# Procedure, shortened: as §1
binder,measurement,setting,value
"AAA (Anguilla anguilla), Q7SIC1 (protein) VIPEGYTQENVAVRGKATQSAQLRGEHAANSEASNAIDGNRDSNFYHGSCTHSSGQANPWWRVDLLQVYTITSVTITNRGDCCGERISGAEINIGQHLASNGVNNPECSVIGSMATGETKTFHCPAPMIGRYVVTYLPTSESLHLCEVEVNVDKPAAA",glycan array binding signal (z-score),[1],-0.257
same,glycan array binding signal (z-score),[2],-0.193
same,glycan array binding signal (z-score),[3],-0.189
same,glycan array binding signal (z-score),[4],-0.001
same,glycan array binding signal (z-score),[5],0.002
same,glycan array binding signal (z-score),[6],-0.583
same,glycan array binding signal (z-score),Fuc(a1-2)GlcNAc,8.41
same,glycan array binding signal (z-score),[7],0.046
same,glycan array binding signal (z-score),[8],-0.037
same,glycan array binding signal (z-score),Gal(a1-3)Gal(b1-4)GlcNAc,-0.169
same,glycan array binding signal (z-score),Gal(a1-6)Glc,-0.097
same,glycan array binding signal (z-score),[9],-0.279
same,glycan array binding signal (z-score),[10],0.237
same,glycan array binding signal (z-score),[11],0.164
same,glycan array binding signal (z-score),[12],-0.081
same,glycan array binding signal (z-score),[13],-0.238
same,glycan array binding signal (z-score),[14],-0.168
same,glycan array binding signal (z-score),[15],-0.123
same,glycan array binding signal (z-score),[16],1.43
same,glycan array binding signal (z-score),Gal3S(b1-4)Glc,-0.117
same,glycan array binding signal (z-score),[17],-0.194
same,glycan array binding signal (z-score),[18],-0.154
same,glycan array binding signal (z-score),Gal3S6S(b1-4)GlcNAc6S,-0.044
same,glycan array binding signal (z-score),Gal6S(b1-4)GlcNAc6S,-0.292
same,glycan array binding signal (z-score),GalNAc(b1-3)GalNAc,-0.16
same,glycan array binding signal (z-score),GalNAc(b1-4)Gal(b1-4)Glc,-0.076
same,glycan array binding signal (z-score),GalNAc(b1-4)GlcNAc,1.89
same,glycan array binding signal (z-score),[19],3.34
same,glycan array binding signal (z-score),[20],-0.136
same,glycan array binding signal (z-score),[21],2.3
